Assay results taken from PubChem BioAssay (EPA / NIEHS).
Active and inactive are the calls of the source. The calls were made as follows: active = hit-call score of the fitted dose curve at least 0.9, where 1 is the maximum; inactive = score below 0.9.

Assay: CEETOX_H295R_CORTISOL: CeeTox H295R High-throughput Steroidogenesis Assay for Cortisol (AID 2283438);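 also: cortisol secreted into medium quantified by LC-MS/MS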
Settings: actives raise or lower the signal
How it was run: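 Steroidogenesis in H295R, per modified OECD 456: 48 h forskolin (10 uM), then 48 h exposure, 0.1% DMSO. Cortisol by extraction and tandem MS; viability by MTT (570/650 nm); cytotoxic chemicals diluted and re-tested.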

| Compound | outcome | AC50 |
| --- | --- | --- |
| COc1cccc([C@H](O)C2CCN(CCc3ccc(F)cc3)CC2)c1OC | inactive |  |
| CN1C(=O)N(c2ccccc2Br)Cc2cnc(Nc3ccc4c(c3)OCC(CO)O4)nc21 (stereo not given) | inactive |  |
| Oc1ccc2ccccc2c1 | inactive |  |
| CCCCCCCC[Si](OCC)(OCC)OCC | inactive |  |
| Clc1cc(Cl)c2c(c1)N=C1CCCCCN1C2 | inactive |  |
| Clc1ccccc1C(c1ccccc1)(c1ccccc1)n1ccnc1 |  | 50.2 nM (active) |
| O=C1CCC(C2CCCCC2)CC1 | inactive |  |
| CC(C)(c1cc(Br)c(O)c(Br)c1)c1cc(Br)c(O)c(Br)c1 | inactive |  |
| Cc1oc2c(NC(=O)c3c(Cl)cccc3Cl)cccc2c1C(C)(C)O | inactive |  |
| CCCCCCCCN(C)CCCCCCCC | inactive |  |

Assay: CEETOX_H295R_DOC: CeeTox H295R High-throughput Steroidogenesis Assay for DOC (AID 2283439)
Settings: actives raise or lower the signal
How it was run: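 H295R, fsk 10 uM ×48 h pre, cmpd ×48 h (0.1% DMSO). Media → MTBE extr. → LC-MS/MS, DOC. Bidirectional fit vs DMSO; MTT viability same wells, re-test diluted if <70%.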

| Compound | outcome | AC50 |
| --- | --- | --- |
| O=C(O)Cn1c(=O)n(Cc2ccc(Br)cc2F)c(=O)c2ccc(Cl)cc21 | inactive |  |
| O=c1c(-c2ccc(O)cc2)coc2cc(O)cc(O)c12 |  | 4440 nM (active) |
| Cc1c2ccccc2c(C)c2c1ccc1ccccc12 | inactive |  |
| CCCCCCCCOC(=O)c1cc(O)c(O)c(O)c1 |  | 5000 nM (active) |
| Cc1cc2c(cc1C(F)(F)F)N(C(=O)Nc1ccc(Oc3cccnc3C)nc1)CC2 |  | 227 nM (active) |
| CC(C)(C)c1cc(/C=C2\SC(N)=NC2=O)cc(C(C)(C)C)c1O |  | 866 nM (active) |
| NC(=O)c1nc(-c2cccc(-c3cc(F)ccc3OCC(F)(F)C(F)(F)F)c2)n[nH]1 | inactive |  |
| CCCCCCCCCCCC[N+](C)(C)C | inactive |  |
| Cc1ccc2oc(CN(Cc3ccccc3)C(=O)Nc3c(F)cc(F)cc3F)c(-c3ccc(Cl)cc3)c2c1 |  | 1360 nM (active) |
| O=C(Nc1ccc(Cl)cc1)Nc1ccc(Cl)c(Cl)c1 |  | 417 nM (active) |
| CC(=O)N1CCN(c2ccc(OC[C@H]3CO[C@](Cn4ccnc4)(c4ccc(Cl)cc4Cl)O3)cc2)CC1 |  | 1000 nM (active) |
| CCCCOC(=O)c1ccc(O)cc1 | inactive |  |
| OC12N=C(c3ccccc3)SC1Cc1cc(Cl)ccc12 (stereo not given) |  | 17600 nM (active) |
| C[C@]12CC[C@@H]3c4ccc(O)cc4CC[C@H]3[C@@H]1CC[C@H]2O |  | 3310 nM (active) |
| COc1cccc([C@H](O)C2CCN(CCc3ccc(F)cc3)CC2)c1OC |  | 9100 nM (active) |
| CN1C(=O)N(c2ccccc2Br)Cc2cnc(Nc3ccc4c(c3)OCC(CO)O4)nc21 (stereo not given) |  | 679 nM (active) |
| Oc1ccc2ccccc2c1 | inactive |  |
| CCCCCCCC[Si](OCC)(OCC)OCC | inactive |  |
| Clc1cc(Cl)c2c(c1)N=C1CCCCCN1C2 | inactive |  |
| Clc1ccccc1C(c1ccccc1)(c1ccccc1)n1ccnc1 |  | 40.1 nM (active) |
| O=C1CCC(C2CCCCC2)CC1 | inactive |  |
| CC(C)(c1cc(Br)c(O)c(Br)c1)c1cc(Br)c(O)c(Br)c1 | inactive |  |
| Cc1oc2c(NC(=O)c3c(Cl)cccc3Cl)cccc2c1C(C)(C)O |  | 2530 nM (active) |
| CCCCCCCCN(C)CCCCCCCC | inactive |  |

Assay: CEETOX_H295R_ESTRADIOL: CeeTox H295R High-throughput Steroidogenesis Assay for Estradiol (AID 2283440);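 also: estradiol secreted into medium quantified by LC-MS/MS after dansyl derivatisation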
Settings: actives raise or lower the signal
How it was run: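 Estradiol in spent medium measured by LC-MS/MS after dansyl chloride derivatisation. Forskolin-primed (10 uM, 48 h) human adrenal H295R cells received test chemical 48 h at 0.1% DMSO; concentrations lowered until MTT viability >/=70%.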

| Compound | outcome | AC50 |
| --- | --- | --- |
| O=C(O)Cn1c(=O)n(Cc2ccc(Br)cc2F)c(=O)c2ccc(Cl)cc21 | inactive |  |
| Cc1c2ccccc2c(C)c2c1ccc1ccccc12 | inactive |  |
| CCCCCCCCOC(=O)c1cc(O)c(O)c(O)c1 | inactive |  |
| Cc1cc2c(cc1C(F)(F)F)N(C(=O)Nc1ccc(Oc3cccnc3C)nc1)CC2 | inactive |  |
| CC(C)(C)c1cc(/C=C2\SC(N)=NC2=O)cc(C(C)(C)C)c1O | inactive |  |
| NC(=O)c1nc(-c2cccc(-c3cc(F)ccc3OCC(F)(F)C(F)(F)F)c2)n[nH]1 | inactive |  |
| Cc1ccc2oc(CN(Cc3ccccc3)C(=O)Nc3c(F)cc(F)cc3F)c(-c3ccc(Cl)cc3)c2c1 | inactive |  |
| O=C(Nc1ccc(Cl)cc1)Nc1ccc(Cl)c(Cl)c1 | inactive |  |
| CC(=O)N1CCN(c2ccc(OC[C@H]3CO[C@](Cn4ccnc4)(c4ccc(Cl)cc4Cl)O3)cc2)CC1 | inactive |  |
| OC12N=C(c3ccccc3)SC1Cc1cc(Cl)ccc12 (stereo not given) | inactive |  |
| COc1cccc([C@H](O)C2CCN(CCc3ccc(F)cc3)CC2)c1OC | inactive |  |
| CN1C(=O)N(c2ccccc2Br)Cc2cnc(Nc3ccc4c(c3)OCC(CO)O4)nc21 (stereo not given) | inactive |  |
| Clc1ccccc1C(c1ccccc1)(c1ccccc1)n1ccnc1 |  | 244 nM (active) |

Assay: CEETOX_H295R_ESTRONE: CeeTox H295R High-throughput Steroidogenesis Assay for Estrone (AID 2283441);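 also: estrone secreted into medium measured by LC-MS/MS after dansyl derivatization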;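 as to AC50: human adrenal H295R cells prestimulated with forskolin for two days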
Settings: actives raise or lower the signal
How it was run: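 Forskolin-stimulated H295R cells are treated 48 h with chemical, and estrone in the medium is measured by LC-MS/MS. Activity is fitted in both directions relative to DMSO controls, with chemicals diluted until MTT viability reaches at least 70%.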

| Compound | outcome | AC50 |
| --- | --- | --- |
| O=C(O)Cn1c(=O)n(Cc2ccc(Br)cc2F)c(=O)c2ccc(Cl)cc21 | inactive |  |
| Cc1c2ccccc2c(C)c2c1ccc1ccccc12 |  | 657 nM (active) |
| CCCCCCCCOC(=O)c1cc(O)c(O)c(O)c1 | inactive |  |
| Cc1cc2c(cc1C(F)(F)F)N(C(=O)Nc1ccc(Oc3cccnc3C)nc1)CC2 | inactive |  |
| CC(C)(C)c1cc(/C=C2\SC(N)=NC2=O)cc(C(C)(C)C)c1O | inactive |  |
| NC(=O)c1nc(-c2cccc(-c3cc(F)ccc3OCC(F)(F)C(F)(F)F)c2)n[nH]1 | inactive |  |
| Cc1ccc2oc(CN(Cc3ccccc3)C(=O)Nc3c(F)cc(F)cc3F)c(-c3ccc(Cl)cc3)c2c1 | inactive |  |
| O=C(Nc1ccc(Cl)cc1)Nc1ccc(Cl)c(Cl)c1 | inactive |  |
| CC(=O)N1CCN(c2ccc(OC[C@H]3CO[C@](Cn4ccnc4)(c4ccc(Cl)cc4Cl)O3)cc2)CC1 |  | 1470 nM (active) |
| OC12N=C(c3ccccc3)SC1Cc1cc(Cl)ccc12 (stereo not given) | inactive |  |
| COc1cccc([C@H](O)C2CCN(CCc3ccc(F)cc3)CC2)c1OC | inactive |  |
| CN1C(=O)N(c2ccccc2Br)Cc2cnc(Nc3ccc4c(c3)OCC(CO)O4)nc21 (stereo not given) |  | 326 nM (active) |
| Clc1ccccc1C(c1ccccc1)(c1ccccc1)n1ccnc1 |  | 410 nM (active) |
